An excerpt weighted towards active compounds, which were near 8.3% of everything screened.
Giardia killer – Giardia lamblia killing | Giardia lamblia trophozoite viability | activity change, % at 7.66 µM, hits read low | actives 0.15% (n = 340,000); in the data active = activity change below about -80%; inconclusive = between about -30% and that limit;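 also: parasites exposed to compound for two days anaerobically before the ATP read; % is scaled to controls: 0 for no effect and ±100 for the full control effect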
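Each well holds 100 Giardia trophozoites and compound. After two days (48 hrs) at 37 deg C in anaerobic conditions, ATP is quantified by luminescence.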
Chronic BCR inh – inhibitors of chronic active B-cell receptor signaling | ABC-DLBCL IkBa-CBG/CBR reporter, luminescence ratio, 4 h | Potency, µM (series often up to 46.1 µM), inactives show at the highest dose activity change, negative = inhibition, actives largely listed as inhibitors | actives 0.05% (n = 340,000) | AID 493014; active = well fitted inhibition curve with a large enough effect in the signal ratio, with a control signal flat, not every such curve was filed as active; inconclusive = small, poorly fitted or top-dose-only effect, or effect the other way, or a change in a side signal; the % refers to the signal ratio;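 also: potency is read from the fitted curve at half-maximal effect; plate controls were basal doxycycline-induced cells for no effect and cells given 10 µM MG132 for full effect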
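TMD8 human ABC-DLBCL cells with doxycycline-inducible IκBα–green luciferase fusion and unfused red luciferase, in 0.5% FBS medium; compounds up to 46 uM, 4 h at 37C. Green/red luminescence ratio, filter-overlap corrected, fitted to concentration-response curves.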
MCF10A rerep – induces DNA re-replication in MCF 10a normal breast cells | MCF 10A DNA re-replication, Hoechst nuclear intensity, 48 h | Potency, µM (highest dose often 46.1 µM), for inactives: top-dose activity, positive = re-replication, hits mostly activators | actives 2.9% (n = 350,000); also: potency is read from the fitted curve at half-maximal effect; % of control where 0% means no effect; nearly all actives have a fitted effect of over 50% in size
VP16 counter – inhibits Gal4-VP16 luciferase reporter, ROR gamma counter-screen | actives 3.5% (n = 310,000) | Drosophila S2 Gal4-VP16 UAS-luciferase, luminescence, 20 h | Potency, µM (series often up to 53.6 µM), inactives show at the highest dose activity, negative = inhibition, hits mostly inhibitors;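 also: Gal4-VP16 expression switched on by copper sulfate through the metallothionein promoter; potency is read from the fitted curve at half-maximal effect; % is scaled to controls: 0 for no effect and ±100 for the full control effect; nearly all actives have a fitted effect of over 50% in size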
RORgamma inh – ROR gamma (mouse) transcription inhibition; P51450; Drosophila S2 Gal4-RORgamma UAS-luciferase reporter, 20 h; Potency, µM (top dose mostly 53.6 µM), inactives show at the top dose activity change, negative = inhibition, usual class: inhibitors; actives 5.4% (n = 310,000); AID 2551; also: potency is read from the fitted curve at half-maximal effect; % is scaled to controls: 0 for no effect and ±100 for the full control effect; nearly all actives have a fitted effect of over 60% in size
Target sequence (P51450 whole entry, looked up, the tested form may be a part): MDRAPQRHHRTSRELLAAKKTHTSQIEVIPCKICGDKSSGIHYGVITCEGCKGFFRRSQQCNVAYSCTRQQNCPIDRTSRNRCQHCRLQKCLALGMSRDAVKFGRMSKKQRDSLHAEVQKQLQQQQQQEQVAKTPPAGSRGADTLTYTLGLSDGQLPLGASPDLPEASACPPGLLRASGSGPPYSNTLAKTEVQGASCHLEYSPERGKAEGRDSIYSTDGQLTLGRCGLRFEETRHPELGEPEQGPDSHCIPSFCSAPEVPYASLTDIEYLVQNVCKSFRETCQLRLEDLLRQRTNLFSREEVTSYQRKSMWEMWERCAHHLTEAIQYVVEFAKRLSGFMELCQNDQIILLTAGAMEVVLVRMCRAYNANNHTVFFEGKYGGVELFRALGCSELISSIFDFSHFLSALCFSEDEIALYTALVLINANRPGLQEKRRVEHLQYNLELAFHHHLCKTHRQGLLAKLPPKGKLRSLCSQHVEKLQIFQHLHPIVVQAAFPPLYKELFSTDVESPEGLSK
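ROR gamma transcriptional activity was tracked as Gal4-UAS luciferase output in stably transfected Drosophila Schneider cells, with compound added 1 hr before 700 uM copper sulfate induction and a 20 hr ambient-temperature incubation.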
SW480 rerep – DNA re-replication induction in SW480 cells | AID 624297 | SW480 DNA re-replication, Hoechst DNA content imaging, 48 h | Potency, µM (top dose mostly 46.1 µM), inactives show at the top dose re-replication activation, actives largely listed as activators | actives 1.8% (n = 340,000); also: potency is read from the fitted curve at half-maximal effect; % of control where 0% means no effect; nearly all actives have a fitted effect of over 55% in size
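Readout is total intensity of Hoechst-stained nuclei, excited at 405 nm and collected at 500-530 nm. Compound treatment lasted 48 hr at 37 C in 5% CO2 before staining.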
* hit, by the source's call; ? = inconclusive; . = no result given; [ ] = another dose, or the depositor's remark. Unless noted, calls follow the shape of the dose curve; as a rule, active = well fitted curve in the direction sought with a large enough effect; inconclusive = small, poorly fitted or top-dose-only effect, or another doubt; inactive = no such curve, though single readings can be large; an effect the other way counts as inactive or inconclusive.

SMILES	Giardia killer	Chronic BCR inh	MCF10A rerep	VP16 counter	RORgamma inh	SW480 rerep
COC(=O)CN1C(=O)[C@H]2[C@@H](c3ccc(C)o3)N3C(=O)CN(CC4CC4)C(=O)[C@@]3(Cc3ccccc3)[C@H]2C1=O	-6	0%	-6%	-6%	-16%	-5%
S=c1[nH]cnc2scc(-c3ccccc3)c12	6	1%	?	0.5µM*	0.5µM*	?
Cc1cccnc1NC(=O)c1ccc(Br)o1	-15	-10%	-1%	.	.	3%
CCOc1ccc(N(CC(=O)N/N=C/c2ccccn2)S(=O)(=O)c2ccc(Cl)cc2)cc1	-16	2%	1%	?	10µM*	?
Nc1nc(CN2CCCCCC2)nc(Nc2ccccc2)n1	-3	?	10%	-1%[0.365 µM]	-30%	-6%
N#CC1CN(Cc2ccccc2)CN(Cc2ccccc2)C1	-13	2%	15µM*	-8%	20%	?
Cc1cc(S(=O)(=O)NCc2cccnc2)ccc1-n1cnnn1	-3	-10%	18µM*	2%	7%	?
O=C(NCC(=O)N(c1cccc(F)c1)C(C(=O)NCC1CCCO1)c1ccccc1)c1ccco1 (centres undefined)	-5	1%	-2%	3%	6.3µM*	0%
CCN(CC)S(=O)(=O)c1ccc(C(=O)Nc2cc(S(=O)(=O)N3CCOCC3)ccc2O)cc1	-3	1%	-7%	.	.	-21%
CCOC(=O)c1ccc(N=Nc2c(C)[nH]n(-c3ccccc3)c2=O)cc1	8	-7%	12%	-14%	23%	4%
O=C(O)CCCCCCCCc1cn(CC2CCCCC2)nn1	-11	?	5%	1.8µM*	4.5µM*	-6%
COc1ccc(/C=N/NC(=O)CNC(=O)COc2ccccc2)cc1	-9	?	-12%	7%	2%	-1%
Cc1ccc2c(c1)N(C(=O)CCC(=O)NCc1cccc(Cl)c1)CC(C)O2 (centres undefined)	-6	5%	1%	-13%	-41%	0%
CCCCSc1nnc(CSc2ncccn2)n1C	-1	6%	-2%	5%	21%	10%
Cc1cc(C)c(S(=O)(=O)NCCc2ccncc2)c(C)c1	21	?	4%	-4%	-14%	-19%
Cc1ccc(NS(=O)(=O)c2cc(C(=O)Nc3cccnc3)ccc2C)cc1	-18	-11%	2%	-2%	13%	0%
CC1C(=O)C(C)C(c2ccc(Br)cc2)NC1c1ccc(Br)cc1 (centres undefined)	3	?	23µM*	2%	-2%	?
Cc1ccc(S(=O)(=O)Nc2ccccc2-c2ccccc2)cc1	2	?	1.3µM*	-2%	-30%	0.82µM*
Cc1ccccc1NC1=NC(=S)N(CC(N)=O)C12CCOC(C)(C)C2 (centres undefined)	0	-1%	2%	-6%	-9%	-53%
COc1ccc(-c2nc3ccccc3s2)cc1	?	2%	-2%	?	8.9µM*	-1%
CC1=CC(=O)N(c2cccc3c(N4C(=O)C=C(C)C4=O)cccc23)C1=O	-2	.	?	.	.	13µM*
O=C(CCCn1c(SCc2cccc([N+](=O)[O-])c2)nc2ccccc2c1=O)NCC1CCCO1 (centres undefined)	-11	1%	5%	-3%	?	?
Cc1cccc(NC(=S)N(CCN(C)C)Cc2cc3cccc(C)c3[nH]c2=O)c1	-18	0%	3%	-6%	-11%	?
COc1cccc(CNC(=O)C2CCC(CNc3nc(=S)[nH]c4ccccc34)CC2)c1 (centres undefined)	2	0%	?	-11%	1%	1%
COC(=O)CCC(C)C1CCC2C3C(C[C@H](O)C12C)C1(C)CC[C@@H](O)CC1C[C@H]3O (some centres undefined)	.	.	.	-25%	-2%	.
SMILES	Giardia killer	Chronic BCR inh	MCF10A rerep	VP16 counter	RORgamma inh	SW480 rerep
C=CCn1c(-c2ccccc2)c[nH]c1=S	-1	?	20%	?	-29%	?
CN(C)CCCNc1cc(-c2ccccc2)nc2cc(-c3cccc(F)c3)nn12	13	?	21µM*	?	?	?
CCN1C(=O)c2cccc3c(S(=O)(=O)Nc4ccc(OC)cc4OC)ccc1c23	6	2%	13%	18µM*	?	-1%
CCOc1ccc(OCC(=O)NCCS(=O)(=O)N2CCN(c3cccc(Cl)c3)CC2)cc1	.	0%	.	.	.	.
N#Cc1c(-c2ccccc2)c(-c2ccccc2)nn(CC(=O)NNC(=O)Nc2ccccc2)c1=O	-17	?	0.65µM*	-20%	3%	2.9µM*
O=c1oc2ccc3ccccc3c2cc1-c1nc2c(s1)CCc1ccccc1-2	36	.	.	.	.	.
O=C(Nc1ccc(Cl)cn1)c1ccc([N+](=O)[O-])o1	?	-17%	12µM*	?	?	2.9µM*
CCc1ccc(S(=O)(=O)/N=C2\C=C(Nc3cccc(C(=O)O)c3)C(=O)c3ccccc32)cc1	3	?	?	?	11µM*	115%
Cc1cc(C(=O)N/N=C/c2sccc2C)no1	-17	?	-1%	?	?	-2%
Cc1ccsc1/C=N\NC(=O)c1n[nH]c2c1CCC2	-28	?	8.2µM*	7.1µM*	4µM*	13µM*
Nc1ccc(S(=O)(=O)N2CCOCC2)cc1	-25	.	.	.	.	.
O=C1OC(CN(Cc2ccccc2)Cc2ccccc2)CN1N=Cc1ccc([N+](=O)[O-])o1 (centres undefined)	-94*	.	26%	.	.	?
Cc1cc(NC(=O)CCC(=O)N(c2ccccc2)C(C(=O)NC2CCCC2)c2ccccc2C)no1 (centres undefined)	-17	?	10%	1%	-2%	-2%
Cc1c(C(=O)Oc2cccc3cccnc23)oc2ccccc12	-14	?	?	6.3µM*	3.2µM*	?
CC(C)C(=O)Nc1nnc(-c2ccccc2)o1	8	4%	-2%	?	?	-10%
N#Cc1c(SCC(=O)Nc2nccs2)sc2c(O)cc(=O)[nH]c12	?	?	0%	19%	15%	-8%
O=C(O)CNC(=O)c1ccc(OC(F)F)cc1	4	0%	26%	-3%	-8%	-8%
CCCNC(=O)c1cccc(Cn2nc(C)c(Br)c2C)c1	3	-9%	-16%	-1%	21%	1%[9.22 µM]
COc1ccc(C(=O)c2ccc(OC)c(N)c2)cc1N	29	?	3%	-9%	1.4µM*	-16%

Assay outcomes from PubChem.
